Drawing on PubChem BioAssay (NCATS), this text covers Potency for 15 compounds.

Results filed as inconclusive are left out. Active and inactive are the calls of the source. The call rests on the fitted dose curve; in most records, active means well fitted curve in the direction sought with a large enough effect; inconclusive means small, poorly fitted or top-dose-only effect, or another doubt; inactive means no such curve, though single readings can be large; an effect the other way counts as inactive or inconclusive.

Experiment [1] in a line: qHTS of pediatric cancer cell lines to identify multiple opportunities for drug repurposing: Confirmatory screen for BT-37 cells (AID 1347117). Further: potency means the concentration at half of the fitted maximal effect.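 Further: viability measured after 48 h of compound exposure; nearly all actives have a fitted effect of over 55% in size.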 The gist of the method: (§1)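 Cells (500-1,000/well) rested 5 h, then received compounds for 48 h; metabolically active cells were measured by CellTiter-Glo luminescence. Final concentrations spanned up to 46 µM (MIPE, 11-point) or 0.59 nM-46 µM (NPC, 8-point) in primary screens, 11-point in follow-ups.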
On the technique in general: In qHTS, concentration-response curves come from the screen itself.

The nature of experiment [2]: qHTS of pediatric cancer cell lines to identify multiple opportunities for drug repurposing: Confirmatory screen for TC32 cells (AID 1347118).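 Further: cells exposed to compound for 48 h before the read; nearly all actives have a fitted effect of over 65% in size.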 Further: potency means the concentration at half of the fitted maximal effect. The gist of the method: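 Luminescent CellTiter-Glo read-out of metabolically active TC32 cells after 48 h compound exposure. Primary: MIPE 11-point, 0.78 nM–46 µM; NPC 8-point, 0.59 nM–46 µM. Confirmatory: 11-point dilutions.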

The nature of experiment [3]: qHTS of pediatric cancer cell lines to identify multiple opportunities for drug repurposing: Confirmatory screen for control Hh wild type fibroblast cells (AID 1347121). Further: nearly all actives have a fitted effect of over 70% in size. The gist of the method: as §1
A short description of experiment [4]: qHTS of pediatric cancer cell lines to identify multiple opportunities for drug repurposing: Confirmatory screen for U-2 OS cells (AID 1347122). Further: nearly all actives have a fitted effect of over 65% in size. Further: potency means the concentration at half of the fitted maximal effect. The gist of the method:
as §1

The nature of experiment [5]: qHTS of pediatric cancer cell lines to identify multiple opportunities for drug repurposing: Confirmatory screen for RD cells (AID 1347124).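 Further: cells exposed to compound for 48 h before viability readout; nearly all actives have a fitted effect of over 65% in size.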 Further: potency means the concentration at half of the fitted maximal effect. The gist of the method:
as §1

Experiment [6] can be described thus: qHTS of pediatric cancer cell lines to identify multiple opportunities for drug repurposing: Confirmatory screen for Rh18 cells (AID 1347125). Further: nearly all actives have a fitted effect of over 55% in size. Further: potency means the concentration at half of the fitted maximal effect. The gist of the method: as §1
Experiment [7] can be described thus: qHTS of pediatric cancer cell lines to identify multiple opportunities for drug repurposing: Confirmatory screen for Rh30 cells (AID 1347126). Further: nearly all actives have a fitted effect of over 55% in size. Further: potency means the concentration at half of the fitted maximal effect. The gist of the method: as §1
Experiment [8] can be described thus: qHTS of pediatric cancer cell lines to identify multiple opportunities for drug repurposing: Confirmatory screen for OHS-50 cells (AID 1347128).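 Further: compound exposure lasted 48 h at 37 degrees C; nearly all actives have a fitted effect of over 55% in size.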 Further: potency means the concentration at half of the fitted maximal effect. The gist of the method: as §1
Experiment [9] is described as follows: qHTS of pediatric cancer cell lines to identify multiple opportunities for drug repurposing: Confirmatory screen for SK-N-SH cells (AID 1347129).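 Further: cells exposed to compound for 48 h before viability read; nearly all actives have a fitted effect of over 60% in size.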 Further: potency means the concentration at half of the fitted maximal effect. The gist of the method:
as §1

In experiment [10] the test system is Zika virus NS2B-NS3 protease. Nature of the experiment: Primary screen GU AMC qHTS for Zika virus inhibitors (AID 1347154). Further: nearly all actives have a fitted effect of over 70% in size. Further: potency means the concentration at half of the fitted maximal effect. The gist of the method:
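Fluorogenic AMC-substrate cleavage by noncovalent NS2B-NS3 protease complex (25 nM, pH 8.0 Tris buffer with Tween 20) followed for 15 minutes at room temperature (~20% conversion). Percent inhibition from ex340/em450 signal change, fitted by 4-parameter Hill equation.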

For experiment [11], the system named is Zika virus NS2B-NS3 protease (unlinked complex). Nature of the experiment: Primary screen GU Rhodamine qHTS for Zika virus inhibitors: Unlinked NS2B-NS3 protease assay (AID 1347159). Further: nearly all actives have a fitted effect of over 60% in size. The gist of the method: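 Noncovalent NS2B hydrophilic domain–NS3 protease domain complex (25 nM) preincubated 15 min at room temperature with compounds (up to 114 microM) in 10 mM Tris-HCl pH 8.0, 0.01% Tween 20; 1.5 microM Rhodamine110 substrate added, fluorescence change over 15 min fitted to Hill equation.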

The nature of experiment [12]: qHTS of pediatric cancer cell lines to identify multiple opportunities for drug repurposing: Confirmatory screen for MG 63 (6-TG R) cells (AID 1347119). The gist of the method: as §1
The nature of experiment [13]: qHTS of pediatric cancer cell lines to identify multiple opportunities for drug repurposing: Confirmatory screen for Saos-2 cells (AID 1347127). Further: nearly all actives have a fitted effect of over 60% in size. Further: potency means the concentration at half of the fitted maximal effect. The gist of the method: as §1
A short description of experiment [14]: qHTS of pediatric cancer cell lines to identify multiple opportunities for drug repurposing: Confirmatory screen for Rh41 cells (AID 1347123). Further: potency means the concentration at half of the fitted maximal effect; nearly all actives have a fitted effect of over 60% in size. The gist of the method:
as §1

Experiment [15] deals with Furin (Homo sapiens) (UniProt P09958). Nature of the experiment: Furin counterscreen qHTS for Zika virus inhibitors (AID 1347149). Further: potency means the concentration at half of the fitted maximal effect; nearly all actives have a fitted effect of over 70% in size. The gist of the method:
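Fluorogenic cleavage of BOC-RVRR-AMC (2 microM final, Km ~15 µM) was monitored (ex 340, em 450 nm) at 37C after 15 min RT preincubation of 5 nM furin with compounds in HEPES pH 7.0 buffer with CaCl2 and Triton X-100. Percent inhibition was fitted to a 4-parameter Hill curve.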
A general note: A counterscreen serves to expose hits that act by an unwanted route or on another target.

Chain of Furin (Homo sapiens) (P09958 whole entry, looked up): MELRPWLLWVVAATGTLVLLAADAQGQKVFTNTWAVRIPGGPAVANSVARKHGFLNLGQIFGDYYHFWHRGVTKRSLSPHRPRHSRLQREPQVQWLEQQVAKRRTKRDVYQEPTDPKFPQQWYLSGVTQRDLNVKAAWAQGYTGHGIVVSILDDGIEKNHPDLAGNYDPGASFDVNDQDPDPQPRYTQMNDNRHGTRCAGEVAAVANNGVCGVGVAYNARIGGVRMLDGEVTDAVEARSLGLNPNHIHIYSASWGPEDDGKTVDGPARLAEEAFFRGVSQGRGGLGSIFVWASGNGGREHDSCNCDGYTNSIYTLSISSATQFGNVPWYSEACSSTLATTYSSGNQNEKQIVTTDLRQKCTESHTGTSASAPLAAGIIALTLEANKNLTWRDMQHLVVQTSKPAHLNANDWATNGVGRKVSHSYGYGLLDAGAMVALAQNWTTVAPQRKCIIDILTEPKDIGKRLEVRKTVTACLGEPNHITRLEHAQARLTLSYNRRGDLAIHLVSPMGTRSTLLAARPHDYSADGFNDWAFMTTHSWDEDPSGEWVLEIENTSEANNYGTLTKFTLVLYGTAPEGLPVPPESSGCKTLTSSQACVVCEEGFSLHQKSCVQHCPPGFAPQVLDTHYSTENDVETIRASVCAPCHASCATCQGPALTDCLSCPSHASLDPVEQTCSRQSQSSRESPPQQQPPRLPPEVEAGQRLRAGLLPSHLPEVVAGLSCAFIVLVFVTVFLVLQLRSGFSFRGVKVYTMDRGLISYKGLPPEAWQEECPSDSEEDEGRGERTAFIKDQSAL

On to `CNC(=O)c1nn(C)c2c1C(C)(C)Cc1cnc(Nc3ccc(N4CCN(C)CC4)cc3)nc1-2`, for which the Potency is 1040 nM (active) in [1]; 1650 nM (active) in experiment [2]; 1310 nM (active) in [4]; 233 nM (active) in experiment [5]; 4650 nM (active) in [6]; 928 nM (active) in experiment [7]. Also, the Potency is 5850 nM (active) in experiment [8] and 1180 nM (active) in experiment [9]. For the same compound, the Potency entry in experiment [3], in [10] and in experiment [11] was “inactive” throughout.

Regarding `Cc1nc(N)ncc1-c1nc(N2CCOCC2)c2sc(C(C)(C)O)cc2n1`, the Potency in experiment [1] is 8270 nM (active); in [2], 2330 nM (active); in experiment [12] it was 465 nM (active); in [5], 1170 nM (active); in [6] it was 1650 nM (active); in experiment [7], 737 nM (active). The Potency in experiment [13] is 1470 nM (active); in experiment [8], 2930 nM (active); in experiment [9], 1480 nM (active). For the same compound, the Potency entry in experiment [10] and in [11] was “inactive” each time.

As to `COc1cc(Nc2ncc(F)c(Nc3ccc4c(n3)N(COP(=O)(O)O)C(=O)C(C)(C)O4)n2)cc(OC)c1OC`, the Potency in experiment [1] is 10400 nM (active); in experiment [2], 5850 nM (active); in experiment [12], 2330 nM (active); in [5], 16500 nM (active); in [7], 2330 nM (active); in experiment [13], 7370 nM (active). Moreover, the Potency in experiment [8] was 5220 nM (active); in [9], 2350 nM (active).

Turning to `Nc1ccccc1NC(=O)c1ccc(CNC(=O)OCc2cccnc2)cc1`, the Potency is 3020 nM (active) in [1]; 3020 nM (active) in experiment [2]; 2400 nM (active) in experiment [12]; 13500 nM (active) in experiment [5]; 7590 nM (active) in experiment [6]; 19100 nM (active) in experiment [7]. Further, the Potency in [13] was 2140 nM (active); in [8], 10700 nM (active). In addition, the Potency result in experiment [10] and in experiment [11] was “inactive” throughout.

As for `CC(=O)Nc1nc(C)c(-c2ccc(Cl)c(S(=O)(=O)NCCO)c2)s1`, the Potency was 18500 nM (active) in experiment [1]; 7370 nM (active) in experiment [2]; 2330 nM (active) in experiment [12]; 14700 nM (active) in experiment [4]; 11700 nM (active) in experiment [6]; 14700 nM (active) in experiment [7]. The values for the Potency in experiment [13] and in experiment [8] were 16500 nM (active) and 11700 nM (active), respectively. For the same compound, the Potency entry in experiment [10] and in experiment [11] was “inactive” in each case.

Take `COc1cc2c(Oc3ccc(-c4cnc(Nc5ccc(F)cc5)n(C)c4=O)cc3F)ccnc2cc1OCCCN1CCOCC1`: the Potency in [1] was 18500 nM (active); in experiment [2], 2930 nM (active); in experiment [12] it was 2930 nM (active); in experiment [4], 4650 nM (active); in experiment [14], 3690 nM (active); in [5], 11700 nM (active). Moreover, the Potency in experiment [6] was 8270 nM (active); in [7], 4650 nM (active); in experiment [13], 7370 nM (active); in [8] it was 3690 nM (active); in experiment [9], 3320 nM (active); in [10], 24100 nM (active).

Regarding `COc1ccc(F)c(F)c1C(=O)c1cnc(NC2CCN(S(C)(=O)=O)CC2)nc1N`, the Potency in experiment [1] is 2330 nM (active); in experiment [2], 2080 nM (active); in [14] it was 2330 nM (active); in [5] it was 827 nM (active); in [8], 2330 nM (active); in experiment [9] it was 2350 nM (active). In addition, the Potency entry in experiment [3], in experiment [7], in experiment [10] and in [11] was “inactive” in each case.

On to `CC(C)c1cc(-c2n[nH]c(=O)n2-c2ccc3c(ccn3C)c2)c(O)cc1O`, for which the Potency result in [1], in experiment [2], in experiment [3], in experiment [8] and in experiment [9] was “inactive” each time.

As for `Cc1[nH]c2ccccc2c1CCNCc1ccc(C=CC(=O)NO)cc1`, the Potency in [1] was 165 nM (active); in [2] it was 117 nM (active); in experiment [12] it was 165 nM (active); in experiment [14], 4.1 nM (active); in experiment [6], 165 nM (active); in [13], 233 nM (active). Also, the Potency in experiment [8] was 293 nM (active); in [9], 469 nM (active). Besides, the Potency entry in [5] and in experiment [10] was “inactive” in each case.

On to `O=c1[nH]nc(Sc2ncc([N+](=O)[O-])s2)n1-c1ccc2c(c1)OCCO2`, for which the Potency was 16500 nM (active) in experiment [1]; 6570 nM (active) in [2]; 11700 nM (active) in experiment [12]; 9270 nM (active) in [4]; 9270 nM (active) in [5]; 7370 nM (active) in [7]. Further, the Potency is 8270 nM (active) in experiment [13], 13100 nM (active) in experiment [8] and 9350 nM (active) in experiment [9]. Moreover, the Potency entry in [10] is “inactive”.

As for `CC(C)c1cc(C(=O)N2Cc3ccc(CN4CCN(C)CC4)cc3C2)c(O)cc1O`, the Potency in [1] was 414 nM (active); in experiment [2], 465 nM (active); in experiment [4], 414 nM (active); in experiment [14], 585 nM (active); in experiment [5] it was 522 nM (active); in [6], 657 nM (active). The values for the Potency in experiment [7] and in [9] were 585 nM (active) and 469 nM (active), respectively. The Potency entry in [3], in experiment [10] and in [11] was “inactive” in each case.

In the case of `NC(=O)c1cccc2cn(-c3ccc([C@@H]4CCCNC4)cc3)nc12`, the Potency in experiment [1] was 5220 nM (active); in [2], 1650 nM (active); in experiment [10] it was 24100 nM (active). Moreover, the Potency result in experiment [3], in [4], in experiment [6], in [13] and in [9] was “inactive” throughout.

On to `CCn1cc(-c2ccnc3[nH]c(-c4cccc(CN(C)C)c4)cc23)c(-c2ccc(NC(=O)N(C)C)cc2)n1`, for which the Potency was 5220 nM (active) in [1]; 46.5 nM (active) in experiment [2]; 1850 nM (active) in [12]; 1850 nM (active) in [14]; 1040 nM (active) in experiment [5]; 16500 nM (active) in [6]. Besides, the Potency in experiment [7] was 293 nM (active); in experiment [13], 16500 nM (active); in experiment [9], 2960 nM (active); in experiment [15], 21500 nM (active).

`COC(=O)Nc1ccc(-c2nc(N3CCOCC3)c3cnn(C4CCN(Cc5cccnc5)CC4)c3n2)cc1`: the Potency is 928 nM (active) in experiment [1]; 1310 nM (active) in experiment [2]; 1850 nM (active) in experiment [12]; 11700 nM (active) in experiment [4]; 5850 nM (active) in experiment [7]; 14800 nM (active) in experiment [9]. In addition, the Potency result in experiment [10] was “inactive”.

Take `CC(C)(O)c1cc2nc(-c3cnc(N)nc3)nc(N3CCOCC3)c2s1`: the Potency in experiment [1] was 1650 nM (active); in experiment [2] it was 827 nM (active); in [12], 369 nM (active); in [6], 1650 nM (active); in experiment [13], 1650 nM (active); in experiment [8], 2930 nM (active). Further, in experiment [9], the Potency is 935 nM (active). Further, the Potency entry in experiment [10] and in experiment [11] was “inactive” throughout.
